In PubChem BioAssay AID463173 (ICCB-Longwood Screening Facility, Harvard Medical School, 2010):
The whole screen tested about 52,000 compounds, of which about 4,300 (8.3%) were called active. Many of the other results were omitted from the sample, so actives are more common in it than they were. A number with no mark means an inactive call. Rule as the data show it: active = survival mostly below about 52% (no sharp cut-off); inactive = mostly above about 56%.

system: DeltatarO mutant; test: S. aureus survival, RN4220 and DeltatarO strains – OD600, teichoic acid synthesis inhibitors, primary screen (AID 463173); settings: S. aureus RN4220 wild type/DeltatarO growth, OD600, 18 h, active compounds read low, screened at 18.75 µg/mL (by protocol)

SMILES | survival
COc1ccc(S(=O)(=O)n2nc(C)c(S(=O)(=O)N3CCC(C)CC3)c2C)cc1OC | 70%
Cc1ccc(Oc2nc3c(c(=O)n(Cc4ccccc4)c(=O)n3C)n2C)cc1C | 44%
CN(Cc1ccccc1)c1nc(-c2ccc(F)cc2)cc(C(F)(F)F)n1 | 72%
O=C(Nc1cccc(C(F)(F)F)c1)c1ccc(F)c(S(=O)(=O)N2CCc3ccccc3C2)c1 | 91%
CCCSc1oc(-c2cccs2)nc1S(=O)(=O)c1ccc(Cl)cc1 | 65%
Cc1cccc(C(=O)Nc2nnc(S(=O)(=O)N3c4ccccc4CC3C)s2)c1 (stereo not given) | 16% (active)
CCOC(=O)c1cc2c(=O)n3ccccc3nc2n(Cc2ccco2)c1=NC(=O)c1ccc(OCC)cc1 | 37% (active)
CC(C)(C)c1ccc(CN(Cc2ccco2)c2cnc(S(C)(=O)=O)nc2C(=O)Nc2ccc(F)cc2)cc1 | 102%
CCC1CN(C(=O)N2CCC(C(=O)NCc3cccc(C)c3)CC2)c2ccccc2O1 (stereo not given) | 77%
O=C(CN1CCSc2ccccc21)N1CCN(c2ccc(F)cc2)CC1 | 88%
CCN1c2ccccc2-c2nc(SCC(=O)NCc3ccccc3)ncc2S1(=O)=O | 93%
COc1ccc(S(=O)(=O)Cc2ccc(C(=O)N3CCN(c4cc(C)ccc4C)CC3)o2)cc1 | 130%
CC(=O)Nc1ccc(NC(=O)CCCn2nc(C)c3sc4ccccc4c3c2=O)cc1 | 83%
CCOc1ccc2[nH]c(=O)c(CN(CC3CCCO3)C(=O)N(CC)CC)cc2c1 (stereo not given) | 98%
CCCN1C(C(=O)c2ccccc2)=C(OC(=O)COc2ccc(C)cc2)c2ccccc2S1(=O)=O | 19% (active)
Cc1ccc2nc(NC(=O)CSc3nccn3Cc3ccc(Cl)cc3)sc2c1 | 96%
O=c1c2ccccc2n(Cc2cccc(F)c2)c(=O)n1Cc1ccccc1Cl | 29% (active)
Cc1cn2c(=O)cc(COc3ccc(NC(=O)c4cccc(F)c4)cc3)nc2s1 | 125%
Cc1ccc(-c2nc3ccccc3s2)cc1NC(=O)COc1ccccc1 | 54%
COc1ccc(C(=O)Nc2cc(NC(=O)c3ccco3)ccc2OC)cc1Cl | 54%
COc1cccc(C(=O)NCCc2csc(-c3cccc(F)c3)n2)c1OC | 75%
COc1cccc(/C=C2/SC(=O)N(C)C2=O)c1O | 83%
Cc1ccc2nc(Nc3ccc(Br)cc3)nc(-c3ccccc3)c2c1 | 35% (active)
Cc1ccccc1OCCn1c(-c2ccc(Cl)cc2)nc2ccccc2c1=O | 57%
CC(C)(C)c1ccc(OCC(=O)NC(Cc2c[nH]c3ccccc23)C(=O)O)cc1 (stereo not given) | 56%
